# Laboratory results: PubChem BioAssay (EPA / NIEHS)
# Active and inactive are the calls of the source. Rule for the calls: active = hit-call score of the fitted dose curve at least 0.9, where 1 is the maximum; inactive = score below 0.9.
# Read-out: Cytochrome P450 (CYP2B6), CYP2B6 (gene 1555)
# Assay: LTEA_HepaRG_CYP2B6: Life Technologies and Expression Analysis (LTEA) Assay for Cytochrome P450 (CYP2B6) using HepaRG (AID 2283481)
# Settings: mRNA level, 48 h; actives raise or lower the signal
# Experimental: LTEA_HepaRG is a cell based, multiplexed-readout assay that uses HepaRG, a human liver cell line, with measurements taken at 48 hours after chemical dosing on a 96-well plate.LTEA_HepaRG_CYP2B6 is one of 102 assay component(s) measured in the LTEA HepaRG cell culture assay. It is a marker of NR mediated metabolism.Data from the assay component LTEA_HepaRG_CYP2B6 was analyzed into 1 endpoint. This assay endpoint, LTEA_HepaRG_CYP2B6, was analyzed with bidirectional fitting relative to DMSO as the negative control and baseline of activity. Using a type of inducible reporter, measures of mRNA induction for gain or loss-of-signal activity can be used to understand regulation of transcription factor activity. To generalize the intended target to other relatable targets, this assay endpoint is annotated to the cyp intended target family, where the subfamily is xenobiotic metabolism.
# A total of 1060 chemcials from the ToxCast library were tested in eight-point concentration-response experiments. Cell culture and cytotoxicity assays were conducted at Thermo Fisher Scientific's Custom Services facility (Madison, WI). A single lot of human HepaRG cells (Thermo Fisher Scientific, Frederick, MD) was used for the cell culture experiments. 96-well format collagen type I coated plates of human HepaRG cells were prepared using established methods. Briefly, cryopreserved HepaRG cells were thawed, plated at a density of approximately 100,000 cells/well in HepaRG Thaw, Plate, and General Purpose media (HPRG770, Thermo Fisher Scientific), and incubated for 48 hours. 0.5% DMSO was selected as vehicle control to balance the requisite need of DMSO in HepaRG cultures to maintain differentiation (for example, baseline metabolism, proportions of hepatocytes vs. cholangiocytes), while enabling further hepatic receptor pathway activation (for example, PXR and CAR) in response to chemical exposure. 48 hours after plating, the culture medium was replaced with HepaRG Serum-Free Incudtion Media. Cells were exposed to each test chemical in duplicate and maintained in CO2 incubators for another 48 hours. Chemical plates were thawed to room temperature and 200x concentrations of treatment groups were prepared. 8-point conentration-reponse curves were made with the highest exposure at 100 uM, followed by half-log dilutions, all in 0.5% DMSO. Each test plate contained variouse controls, induction positive controls (1mM phenobarbital), cytotoxicity positive controls ([…] aflatoxin B1), vehicle controls (0.5% DMSO), and total lysis controls (0.5% DMSO). Cell morphology images were taken using an Essen IncuCyte FLR automated microscope, with six 96-well plates imaged in about 24 minutes. Images were captured and exported and JPEG files. Spent culture media was transfered to black-well plates for the LDH assay, and remaining media was sorted at -80 C for later use. Cells were treated with RLT buffer and frozen until shipped for gene expression analysis. Total RNA was isolated from the cell suspension in 75 uL of Buffer RLT (Qiagen, Germantown, MD 20874) by Quintiles/Expression Analysis (Durham, NC) using a custom isolation procedure. Total RNA from each plate well was transferred to a preamplification plate. Fluidigm's 96.96 Dynamic ArrayTM (Fluidigm, Amsterdam, the Netherlands) technology was used for gene expression analyses by quantitative reverse transcription polymerase chain reaction (qRT-PCR, performed by Quintiles/Expression Analysis, Durham, NC)89. Standard TaqManTM Assays (Applied Biosystems/ThermoFisher Scientific, Foster City, CA) were used to assess the expression of 93 genes selected based on their selectivity and sensitivity to important hepatic receptors known to be modulated by environmental chemicals; importance in human hepatocyte functionality; and hepatotoxicity. […]
Compound,AC50,outcome
Nc1ccc2c(c1)C(=O)c1ccccc1C2=O,11.3 µM (active),
CC1(C)NC(=O)NC1=O,,inactive
O=c1c(O)c(-c2ccc(O)c(O)c2)oc2cc(O)cc(O)c12,,inactive
CCCCCCOCCO,,inactive
C=CCOC(=O)c1ccccc1C(=O)OCC=C,,inactive
Cc1oc(-c2ccccc2)nc1CCOc1cccc2c1ccn2CCC(=O)O,88.5 µM (active),
CCCCCCCCCCCCCCCC,,inactive
Cc1cc(NC(=O)C(=O)O)cc(C)c1Oc1ccc(O)c2c1CCC2,0.00316 µM (active),
CCNc1cccc(C)c1,,inactive
COc1cc(-c2nc(NC(=O)c3cc4cc(C)cc(C)c4n3CC(=O)O)sc2CCC2CCCCC2)c(OC)cc1Cl,5.76 µM (active),
CCCCCCCCCCCCCO,,inactive
Oc1ccc2c(c1)OC[C@@H](N1CCC(O)(c3ccc(F)cc3)CC1)[C@H]2O,,inactive
CCCCCC(=O)O,,inactive
CNCc1cc(F)ccc1Oc1ccc(Cl)c(Cl)c1,,inactive
COCCOC[C@H](CC1(C(=O)NC2CCC(C(=O)O)CC2)CCCC1)C(=O)Oc1ccc2c(c1)CCC2 (stereo not given in full),,inactive
Cc1ccc(C)c(O)c1C,,inactive
CC(=O)OC/C=C(\C)CCC=C(C)C,,inactive
CCCCCCCCCCCC(=O)OC,,inactive
FC(F)(F)C(F)(F)C(F)(F)C(F)(F)C(F)(F)C(F)(F)CCI,,inactive
NS(=O)(=O)c1cc2c(cc1Cl)NCNS2(=O)=O,,inactive

Compound,AC50,outcome
Cc1cccc(Nc2cc(Cl)nc(SCC(=O)O)n2)c1C,65.4 µM (active),
C=CCc1ccc(O)c(OC)c1,,inactive
CCCc1cc(=O)[nH]c(=S)[nH]1,,inactive
CCCCCCC(=O)OCC,6.44 µM (active),
O=C(N[C@@H](Cc1ccccc1)[C@@H](O)C(=O)N1C[C@@H](O)[C@@H](O)C1)c1cc2cc(Cl)ccc2[nH]1,11.9 µM (active),
Clc1cc(Cl)c(Cl)cc1Cl,,inactive
CC(=O)C(C)=CC1C(C)=CCCC1(C)C (stereo not given),,inactive
Cc1ccc(C)c(C)c1,,inactive
CNC(=O)[C@H]1O[C@@H](n2cnc3c(NCc4cc(Cl)ccc4OCc4cc(C)no4)ncnc32)[C@H](O)[C@@H]1N,,inactive
CCCCCCCC=O,,inactive
CN[C@H]1CC[C@@H](c2ccc(Cl)c(Cl)c2)c2ccc(S(N)(=O)=O)cc21,11.4 µM (active),
COc1ccc(C)cc1N,25.6 µM (active),
COc1ccc2c(c1)c(CC(=O)O)c(C)n2C(=O)c1ccc(Cl)cc1,,inactive
CCCCC(CC)COC(=O)CC(C(=O)OCC(CC)CCCC)S(=O)(=O)O (stereo not given),15.8 µM (active),
OC[C@@H](O)[C@@H](O)[C@H](O)[C@H](O)CO,,inactive
CCOC(=O)CCC(=O)OCC,19.3 µM (active),
CC(CO)OC(C)CO (stereo not given) (tested in a mixture with another compound),,inactive
O=[N+]([O-])C(CO)(CO)CO,,inactive
CN1CCCC1=O,,inactive
NCCO,,inactive
